Assay results: PubChem BioAssay AID1159580 (chemical genetic matrix, 2015)
Hit rate of the full screen: of about 5,500 compounds, about 2,000 (36%) were called active. About 18% were inconclusive and are not listed. No stated cut-off is given here; in the data, active means normalized growth mostly below about 0.91 (no sharp cut-off); inconclusive means no clear call, values can overlap the other calls; inactive means mostly above about 0.92. The list shows a part of the results.

Experiment: chemical genetic growth profiling, strain panel (AID 1159580);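 further: tested at 20 µM; growth read once vehicle control cultures reached saturation at 30 °C; 1 = growth at the plate median or of vehicle wells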
Conditions: S. cerevisiae deletion strains, growth OD

Measured: normalized growth

CC1SC(c2cccnc2)N(c2ccc(F)cc2F)C1=O (stereo unspecified)
inactive: locus YAR019C, strain CDC15, stronger effect = lower value 1 | locus YBL105C, strain PKC1, stronger effect = lower value 0.987 | locus YBR135W, strain CKS1, stronger effect = lower value 0.982 | locus YBR136W, strain MEC1, stronger effect = lower value 0.99 | locus YBR160W, strain CDC28, stronger effect = lower value 0.983 | locus YDL017W, strain CDC7, stronger effect = lower value 0.985 | locus YDL028C, strain MPS1, stronger effect = lower value 0.994 | locus YDL101C, strain DUN1, stronger effect = lower value 0.985 | locus YDL108W, strain KIN28, stronger effect = lower value 1 | locus YDL132W, strain cdc53, stronger effect = lower value 0.981 | locus YDL214C, strain PRR2, stronger effect = lower value 1.01 | locus YDR052C, strain DBF4, stronger effect = lower value 0.981 | locus YDR054C, strain cdc34, stronger effect = lower value 0.981 | locus YDR226W, strain ADK1, stronger effect = lower value 0.974 | locus YDR477W, strain SNF1, stronger effect = lower value 0.981 | locus YER123W, strain YCK3, stronger effect = lower value 0.942 | locus YER133W, strain GLC7, stronger effect = lower value 0.99 | locus YFL009W, strain cdc4, stronger effect = lower value 0.981 | locus YFL029C, strain CAK1, stronger effect = lower value 0.997 | locus YFR003C, strain YPI1, stronger effect = lower value 0.991 | locus YFR019W, strain FAB1, stronger effect = lower value 0.933 | locus YFR028C, strain CDC14, stronger effect = lower value 0.979 | locus YGR040W, strain KSS1, stronger effect = lower value 0.974 | locus YGR052W, strain FMP48, stronger effect = lower value 0.931 | locus YGR092W, strain DBF2, stronger effect = lower value 0.965 | locus YHR030C, strain SLT2, stronger effect = lower value 1.01 | locus YHR079C, strain IRE1, stronger effect = lower value 0.972 | locus YHR082C, strain KSP1, stronger effect = lower value 0.925 | locus YHR205W, strain SCH9, stronger effect = lower value 1 | locus YIL147C, strain SLN1, stronger effect = lower value 0.992 | locus YJL095W, strain BCK1, stronger effect = lower value 0.946 | locus YJL128C, strain PBS2, stronger effect = lower value 0.988 | locus YJL157C, strain FAR1, stronger effect = lower value 1 | locus YJR016C, strain ILV3, stronger effect = lower value 0.986 | locus YJR066W, strain TOR1 (second series), stronger effect = lower value 0.966 | locus YJR066W, strain TOR1, stronger effect = lower value 0.82 | locus YKL048C, strain ELM1, stronger effect = lower value 1 | locus YKL067W, strain YNK1, stronger effect = lower value 1.02 | locus YKL101W, strain HSL1, stronger effect = lower value 1.02 | locus YKL193C, strain SDS22, stronger effect = lower value 0.973 | locus YKL203C, strain TOR2, stronger effect = lower value 0.965 | locus YLR113W, strain HOG1, stronger effect = lower value 0.957 | locus YLR133W, strain CKI1, stronger effect = lower value 1.01 | locus YLR403W, strain SFP1, stronger effect = lower value 0.976 | locus YML070W, strain DAK1, stronger effect = lower value 1.02 | locus YMR001C, strain CDC5, stronger effect = lower value 0.984 | locus YMR205C, strain PFK2 (second series), stronger effect = lower value 1.02 | locus YMR277W, strain FCP1, stronger effect = lower value 0.978 | locus YNL006W, strain LST8, stronger effect = lower value 0.986 | locus YNL020C, strain ARK1, stronger effect = lower value 1.01 | locus YNL161W, strain CBK1, stronger effect = lower value 0.976 | locus YNL183C, strain NPR1, stronger effect = lower value 0.968 | locus YNL207W, strain RIO2, stronger effect = lower value 0.975 | locus YNL222W, strain SSU72, stronger effect = lower value 0.983 | locus YNL307C, strain MCK1 (second series), stronger effect = lower value 1 | locus YOL078W, strain AVO1, stronger effect = lower value 0.976 | locus YOL136C, strain PFK27, stronger effect = lower value 1.03 | locus YOR061W, strain CKA2, stronger effect = lower value 0.995 | locus YOR119C, strain RIO1, stronger effect = lower value 0.833 | locus YOR231W, strain MKK1, stronger effect = lower value 0.936 | locus YOR329C, strain SCD5, stronger effect = lower value 0.979 | locus YPL031C, strain PHO85, stronger effect = lower value 0.981 | locus YPL153C, strain RAD53, stronger effect = lower value 0.968 | locus YPL204W, strain HRR25, stronger effect = lower value 0.972 | locus YPL209C, strain IPL1, stronger effect = lower value 0.979 | locus YPL256C, strain CLN2, stronger effect = lower value 0.954 | locus YPR025C, strain CCL1, stronger effect = lower value 0.984 | locus YPR106W, strain ISR1, stronger effect = lower value 1 | locus YPR111W, strain DBF20, stronger effect = lower value 0.998 | strain NNK1, stronger effect = lower value 0.992 | strain TSCII, stronger effect = lower value 0.985
